Results as given in paper PMC5540273 (PLoS ONE, 2017).
Like-named read-outs stand apart in the source and are kept apart here.

Legend:
MAP3K15 = conditions: concentration: 1 μM,replicates: in singlicate; n = 1
MAP3K1 = conditions: concentration: 1 μM,replicates: in singlicate; n = 1
MAP3K2 = conditions: concentration: 1 μM,replicates: in singlicate; n = 1
MAP3K3 = conditions: concentration: 1 μM,replicates: in singlicate; n = 1
MAP3K4 = conditions: concentration: 1 μM,replicates: in singlicate; n = 1
MAP4K2 = conditions: concentration: 1 μM,replicates: in singlicate; n = 1
MAP4K3 = conditions: concentration: 1 μM,replicates: in singlicate; n = 1
MAP4K4 = conditions: concentration: 1 μM,replicates: in singlicate; n = 1
MAP4K5 = conditions: concentration: 1 μM,replicates: in singlicate; n = 1
MAPKAPK2 = conditions: n = 1
[1] = concentration: 1 μM,replicates: in singlicate
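Further: KINOMEscan kinase panel screen.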

SMILES | %Inh (MAP3K15) | %Inh (MAP3K1) | %Inh (MAP3K2) | %Inh (MAP3K3) | %Inh (MAP3K4) | %Inh (MAP4K2) | %Inh (MAP4K3) | %Inh (MAP4K4) | %Inh (MAP4K5) | %Inh (MAPKAPK2; 1 µM) | %Inh (MAPKAPK2; [1])
C[C@@H]1CNc2c(sc3ccc4nc(-c5ccncc5)ccc4c23)C(=O)N1 | 52% | 0% | 0% | 5% | 0% | 70% | 1% | 0% | 0% | 97.1% | –
O=c1[nH]cc(-c2ccc(O)cc2)c2sc(-c3ccncc3)cc12 [GSK1033723] | 0% | 13% | 7% | 0% | 0% | 0% | 0% | 0% | 0% | – | 0%
COc1cc2c(Nc3ccc(NC(=O)c4ccccc4)cc3)ncnc2cc1OCCCN1CCOCC1 [GSK301329] | 0% | 9% | 11% | 0% | 47% | 0% | 6% | 11% | 63% | – | 23%
COc1cccc(CNC(=O)NC2CCN(c3ccnc(Nc4cc(OC)c(OC)c(OC)c4)n3)C2)c1 (stereo not drawn) [GSK1379765] | 0% | 10% | 0% | 0% | 0% | 0% | 1% | 1% | 3% | – | 46%
OCCn1cc(-c2cnc3nnn(Cc4ccc5ncccc5c4)c3n2)cn1 | 0% | 0% | 0% | 0% | 0% | 0% | 0% | 0% | 0% | – | 0%
Cn1ccc2ncnc(Oc3ccc(NC(=O)Nc4ccnc(C(F)(F)F)c4)c(Cl)c3)c21 | 0% | 0% | 0% | 6% | 0% | 0% | 3% | 0% | 0% | – | 1%
O=C(NCC1CC1)c1ccc(-c2cc(C(=O)NC3CC3)ccc2F)cc1 [GW810445] | 0% | 0% | 0% | 0% | 0% | 0% | 0% | 0% | 0% | – | 0%
CN1CCN(CCNc2nc3cc(Oc4ccc(NC(=O)Nc5cc(C(F)(F)F)ccc5F)cc4)ccc3[nH]2)CC1.Cl.Cl [GW768504] | 0% | 0% | 0% | 0% | 0% | 0% | 0% | 1% | 6% | – | 4%
CN(c1ccc2c(c1)nc(NCc1ccc(F)cc1)n2C)c1ccnc(Nc2ccc(CS(C)(=O)=O)cc2)n1.Cl [GW813244] | 24% | 26% | 31% | 23% | 2% | 0% | 40% | 10% | 11% | – | 0%
COc1cccc(OC)c1C(=O)Nc1cccc(-c2nn3ccccc3c2-c2ccnc(Nc3cccc(F)c3)n2)c1 [GSK361065] | 0% | 0% | 7% | 43% | 14% | 5% | 0% | 21% | 67% | – | 11%
O=C(Nc1cccc(C(F)(F)F)c1)c1cccc(Oc2ccc3nccn3n2)c1 | 1% | 21% | 19% | 0% | 22% | 0% | 8% | 14% | 23% | – | 0%
NC(=O)Nc1sc(-c2ccc(F)cc2)cc1C(N)=O [GW789449] | 16% | 10% | 85% | 72% | 18% | 23% | 0% | 26% | 13% | – | 0%
COc1cc2nccc(Nc3ccc(Oc4ccccc4)cc3)c2cc1OC.Cl [GI261656] | 0% | 21% | 0% | 0% | 0% | 0% | 0% | 0% | 0% | – | 0%
O=C(Nc1ccccc1)c1cccc(Oc2ccc3nccn3n2)c1 | 0% | 10% | 0% | 0% | 20% | 2% | 0% | 0% | 0% | – | 0%
CC(=O)Nc1ccc(-c2cc3ncnc(SCC(=O)O)c3s2)cc1 | 27% | 16% | 5% | 1% | 37% | 17% | 22% | 0% | 0% | – | 0%
Cl.c1ccc(Oc2ccc(Nc3ccnc4cc(-c5ccc(CN6CCNCC6)o5)ccc34)cc2)nc1 [GW567142] | 3% | 1% | 0% | 0% | 0% | 0% | 0% | 0% | 13% | – | 0%
O=C1NCCc2[nH]c(-c3ccncc3)cc21 | 85% | 5% | 0% | 23% | 3% | 52% | 15% | 25% | 6% | – | –

SMILES | %Inh (MAP3K15) | %Inh (MAP3K1) | %Inh (MAP3K2) | %Inh (MAP3K3) | %Inh (MAP3K4) | %Inh (MAP4K2) | %Inh (MAP4K3) | %Inh (MAP4K4) | %Inh (MAP4K5) | %Inh (MAPKAPK2; 1 µM) | %Inh (MAPKAPK2; [1])
O=C(Nc1ccc(Oc2ccc3nc(NC(=O)C4CC4)cn3n2)c(F)c1)c1cccn(-c2ccccc2)c1=O | 0% | 0% | 0% | 15% | 24% | 0% | 4% | 1% | 0% | – | 13%
Cn1ccc2ncnc(Oc3ccc(NC(=O)Nc4cncc(C(F)(F)F)c4)c(Cl)c3)c21 | 0% | 0% | 0% | 0% | 3% | 0% | 0% | 0% | 0% | – | 0%
Cc1n[nH]c2cc(Nc3ccnc(Nc4cccc(CN5CCOCC5)c4)n3)ccc12 [GW682569] | 0% | 29% | 8% | 0% | 0% | 5% | 0% | 10% | 14% | – | 0%
C[C@@H]1CCN(C(=O)N2CCCC2)C[C@@H]1N(C)c1ncnc2[nH]ccc12 | 31% | 36% | 17% | 16% | 7% | 0% | 8% | 0% | 0% | – | 0%
Cc1nnc(-c2ccc3occ(-c4ccc(S(C)=O)cc4)c3n2)o1 (stereo not drawn) | 0% | 0% | 0% | 0% | 1% | 0% | 44% | 0% | 38% | – | 0%
CCOC(=O)N1CCC(n2cnc(-c3ccc(F)cc3)c2-c2ccnc(N)n2)CC1 [SB-219952] | 36% | 29% | 6% | 11% | 6% | 0% | 0% | 9% | 4% | – | 24%
CCNCC(Cc1ccccc1)NC(=O)c1cc(Br)c(-c2ccnc3[nH]ccc23)s1.Cl.Cl (stereo not drawn) [GSK1383280] | 0% | 12% | 33% | 0% | 0% | 27% | 4% | 37% | 0% | – | 0%
O=C(Nc1cccc(Oc2ccc3nccn3n2)c1)Nc1cccc(C(F)(F)F)c1 | 0% | 17% | 3% | 10% | 30% | 0% | 3% | 68% | 26% | – | 0%
Cn1ccc2ncnc(Oc3ccc(NC(=O)Nc4cccc(C(F)(F)F)c4)c(Cl)c3)c21 | 0% | 0% | 6% | 0% | 4% | 6% | 0% | 12% | 1% | – | 0%
CCN1CCN(CCCC(=O)Nc2n[nH]c3nc(-c4ccc(O)cc4)c(Br)cc23)CC1 [SB-731579] | 0% | 0% | 0% | 0% | 0% | 0% | 0% | 7% | 5% | – | 17%
Cc1ccc(C(=O)Nc2ccc(Oc3ccc4nc(NC(=O)C5CC5)cn4c3)c(F)c2)c(=O)n1-c1ccccc1 | 0% | 0% | 0% | 5% | 12% | 0% | 16% | 0% | 0% | – | 0%
COc1cc(Nc2nccc(N3CCC(NC(=O)c4cccc(C#N)c4)C3)n2)cc(OC)c1OC (stereo not drawn) [GSK1379751] | 0% | 2% | 19% | 0% | 0% | 0% | 0% | 0% | 0% | – | 0%
CC(C(=O)NC1CCN(c2ccnc(Nc3ccc(F)cc3)n2)C1)c1ccc(Cl)cc1 (stereo not drawn) [GSK1379713] | 0% | 0% | 0% | 0% | 17% | 0% | 0% | 12% | 4% | – | 26%
CS(=O)(=O)c1cccc(CNc2nc(Nc3ccc4c(c3)[C@@H]3C[C@@H]4CNC3=O)ncc2C(F)(F)F)c1 | 0% | 0% | 65% | 47% | 0% | 68% | 68% | 40% | 0% | – | 0%
Cc1ccc(Nc2ccnc(Nc3ccc4c(c3)CS(=O)(=O)C4)n2)cc1O.Cl [GW579362] | 0% | 27% | 88% | 73% | 29% | 22% | 0% | 52% | 33% | – | 0%
COC(=O)c1cccc(NC(=O)NC2CCN(c3ccnc(Nc4cc(OC)c(OC)c(OC)c4)n3)C2)c1 (stereo not drawn) [GSK1379767] | 0% | 0% | 0% | 0% | 7% | 0% | 3% | 15% | 35% | – | 0%
C[C@@H](Oc1cc(-n2cnc3cc(-c4cnn(C)c4)ccc32)sc1C(N)=O)c1ccccc1Cl [GSK580432] | 12% | 90.6% | 20% | 20% | 37% | 60% | 93.8% | 32% | 98.9% | – | 0%
